HepG2 viability – kills HepG2 cells in TGF-b inhibitor counter-screen; HepG2 CAGA-GFP viability, ATP luminescence, 18 h; Potency, µM (top dose mostly 46.1 µM), actives largely listed as cytotoxic; 410,000 tested, 0.76% active; AID 588856
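CellTiter-Glo luminescence gave cytotoxicity after 18 hours at 37 degrees C. The cells were HepG2 CAGA-GFP in 1% FBS DMEM, stimulated with 500 pg/mL TGF-beta after compound addition. %Activity was normalised to no-cell wells (complete cell-killing) and DMSO (no toxicity), and curves were fitted and classified.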
ALOX12 inh – ALOX12 (human) lipoxygenase inhibition; P18054; purified 12hLO, xylenol orange hydroperoxide absorbance; Potency, µM (highest dose often 108 µM), actives largely listed as inhibitors; 580,000 tested, 1.1% active
Target sequence (P18054 whole entry, looked up): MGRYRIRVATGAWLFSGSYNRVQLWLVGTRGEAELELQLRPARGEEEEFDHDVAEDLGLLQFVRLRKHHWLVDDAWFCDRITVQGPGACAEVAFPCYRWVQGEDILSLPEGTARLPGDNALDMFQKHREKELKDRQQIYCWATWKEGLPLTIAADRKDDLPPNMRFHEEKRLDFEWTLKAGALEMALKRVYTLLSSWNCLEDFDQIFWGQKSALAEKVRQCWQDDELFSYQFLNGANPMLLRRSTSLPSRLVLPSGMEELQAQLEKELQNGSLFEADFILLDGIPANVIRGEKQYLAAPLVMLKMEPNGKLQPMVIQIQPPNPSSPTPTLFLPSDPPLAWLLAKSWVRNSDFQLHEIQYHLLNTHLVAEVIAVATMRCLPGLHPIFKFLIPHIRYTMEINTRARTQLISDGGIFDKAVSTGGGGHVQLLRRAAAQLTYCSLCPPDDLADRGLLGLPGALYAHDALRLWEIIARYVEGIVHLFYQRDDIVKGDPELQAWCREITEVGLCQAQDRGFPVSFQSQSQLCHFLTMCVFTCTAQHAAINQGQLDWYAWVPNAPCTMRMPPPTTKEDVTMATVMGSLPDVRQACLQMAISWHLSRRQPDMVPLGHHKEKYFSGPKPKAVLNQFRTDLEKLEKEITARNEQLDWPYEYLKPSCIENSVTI
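Purified human 12hLO (150 nM final) in 25 mM Hepes, 0.01% Triton X-100, pH 7.0 was preincubated 15 min at room temperature with compound. Then 40 uM arachidonic acid was added, 30 min. Hydroperoxide was read by Fe-XO absorbance ratio 573/405 nm.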
ATXN2 expr inh – ATXN2 expression inhibition; HEK-293 ATXN2-luciferase reporter, luminescence, 24 h; Potency, µM (highest dose often 57 µM), hits mostly inhibitors; 360,000 tested, 0.72% active; AID 1745845; also: nearly all actives have a fitted effect of over 55% in size
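ATXN2-luciferase reporter cells (luciferase flanked by upstream and downstream ATXN2 gene portions) were treated 24 h at 37 °C with compounds at up to 57 uM. SteadyGlo luminescence gave expression; GF-AFC fluorescence gave viability.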
TGFb inhibitor – blocks TGF-b signaling. HepG2 CAGA-GFP TGF-b/SMAD3 reporter, GFP fluorescence, 18 h; TGF-beta stimulated, 500 pg/mL final. Potency, µM (titrated, usually from 46.1 µM), most hits filed as inhibitors. 410,000 tested, 1.2% active. AID 588855; also: nearly all actives have a fitted effect of over 65% in size
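Smad-responsive CAGA-GFP expression was quantified in HEPG2 cells exposed to compounds and 500 pg/mL final TGF-beta for 18 h at 37 degrees C; unstimulated wells defined full inhibition.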
ATXN viability – cell viability loss in ATXN counter-screen | S2 cells (HEK-293 line with an ATXN2-luciferase reporter) viability, CellTiter-Fluor protease fluorescence, 24 h | Potency, µM (series often up to 56.7 µM), hits mostly cytotoxic | 400,000 tested, 0.49% active | AID 651635; also: nearly all actives have a fitted effect of over 40% in size
Numbers stand for hits; i = inactive; ? = inconclusive; nt = not tested or not shown; [ ] = remark or other dose. Most compounds without a hit are left out; they make up all but 2.7% or so of the library. Calls follow the shape of the dose curve; as a rule, active = well fitted curve in the direction sought with a large enough effect; inconclusive = small, poorly fitted or top-dose-only effect, or another doubt; inactive = no such curve, though single readings can be large; an effect the other way counts as inactive or inconclusive.

SMILES | HepG2 viability | ALOX12 inh | ATXN2 expr inh | TGFb inhibitor | ATXN viability
CCN1c2cc(C(=O)NCc3ccccc3C)ccc2C(=O)N2CCCCCC21 (stereo not given) | nt | i | nt | nt | nt
O=C1CCSC2(C(=O)N(Cc3ccc(F)cc3)c3ccccc32)N1c1cccc(F)c1 (stereo not given) | i | i | nt | 13µM | nt
COc1ccc(-c2nc(COC(=O)C3(O)CCCCC3)cs2)cc1 | nt | i | nt | nt | nt
CCN1CCN(c2cc(N3CCN(C(=O)c4ccco4)CC3)c3c4c(onc24)-c2ccccc2C3=O)CC1 | 25µM | nt | i | i | ?
COC(=O)C1=C(C)NC(C)=C(C(=O)OCC(C)C)C1c1ccccc1[N+](=O)[O-] (stereo not given) | i | ? | ? | 18µM | ?
CCCCN(C)S(=O)(=O)c1ccc(NC(=O)Cc2nc(-c3ccccc3)oc2C)cc1 | nt | i | nt | nt | nt
O=S(=O)(c1c(F)cccc1F)N1CCN(Cc2c(O)ccc3ccccc23)CC1 | i | 12.6µM | i | i | i
Cc1ccc(CN2C(=O)NC3(CCCN(C(=O)c4cc5ccccc5[nH]4)C3)C2=O)cc1 (stereo not given) | nt | 13µM | nt | nt | nt
CC(=O)Nc1sc2c(c1-c1nc3ccccc3s1)CN(C(C)C)CC2 | i | i | 3.55µM | i | i
Oc1ccc(Nc2nc(N3CCCC3)c3ccccc3n2)cc1 | 11µM | ? | ? | ? | ?
O=C(O)c1ccc(N/N=C/c2ccc(-c3ccc(Cl)cc3Cl)o2)cc1 | i | ? | nt | ? | nt
COc1ccc(-c2csc(NC(=O)c3ccccc3F)n2)cc1 | i | i | nt | i | i
CC(/C=C/C=C/c1ccccc1)=N\NC(=O)c1cccnc1 | i | i | i | i | nt
CC(NC(=O)CSc1nnc(-c2cccnc2)n1-c1ccccc1)c1ccc2c(c1)OCCO2 (stereo not given) | nt | i | nt | nt | nt
CCOC(=O)c1ccccc1NC(=O)CSc1c(CC(C)C)cnc2c1c(=O)n(C)c(=O)n2C | nt | i | nt | nt | nt
O=C(COc1ccc2nc3n(c(=O)c2c1)CCC3)NC1CCCC1 | nt | i | nt | nt | nt
Cc1ccc(OCC(=O)N/N=C/c2ccc([N+](=O)[O-])o2)cc1 | 10µM | i | ? | 10µM | ?
COc1ccc(F)cc1-c1ccc(COc2ccc3c(cnn3CCC(=O)O)c2)cc1 | nt | 35µM | nt | nt | nt
CN1CCCCCCN(Cc2ccc3[nH]ccc3c2)[C@H]2CCC[C@H]2C1=O | nt | i | nt | nt | nt
CN(Cc1cc(=O)n2cc(Cl)ccc2n1)Cc1ccccc1Cl | nt | i | nt | nt | nt
O=C(C1CCCN(Cc2cccc3ccccc23)C1)N1CCCCC1 (stereo not given) | nt | 0.447µM | nt | nt | nt
O=C1NC2(CCCCC2)N(C(=O)c2ccccc2F)C2=C1CCCC2 | nt | i | nt | nt | nt
CN(C)CCNc1oc(-c2ccc(F)cc2)nc1S(=O)(=O)c1ccc2c(c1)OCCO2 | nt | 32µM | nt | nt | nt
CN(C)CCCn1cnc2c(c1=N)C(c1ccccc1)c1ccc3ccccc3c1O2 (stereo not given) | i | ? | nt | ? | ?
Cc1cc(C)c2c(=O)n(CC(=O)NCCCN3CCN(c4ccccc4F)CC3)sc2n1 | i | nt | ? | ? | 18.9µM
SMILES | HepG2 viability | ALOX12 inh | ATXN2 expr inh | TGFb inhibitor | ATXN viability
CC(=O)c1c(C)oc2c1C(=O)c1ccccc1C2=O | i | i | ? | 7.9µM | ?
COc1ccc(Cl)cc1NC(=O)c1c(NCc2cccnc2)sc2c1CCC(C)C2 (stereo not given) | 10µM | ? | nt | 8.91µM | nt
CN(C)C(=O)c1cccc(-c2cnc3c(NC=O)cc(-c4ccccc4N(C)C)cn23)c1 | i | ? | ? | i | i
Cn1c(=O)c2c(ncn2CCCC(=O)Nc2cccc(C(F)(F)F)c2)n(C)c1=O | nt | i | nt | nt | nt
CCNC(=S)NNC(=O)c1cc(-c2ccc(OC)cc2)nc2ccccc12 | 7.9µM | ? | i | i | i
CN(CC1CCCN(CCc2cccc(C(F)(F)F)c2)C1)C(=O)c1ccc2[nH]ccc2c1 (stereo not given) | nt | i | nt | nt | nt
Cc1ccccc1C(=O)N1CCC(N2CCCCCC2=O)CC1 | nt | 89µM | nt | nt | nt
Nc1nccnc1C(=O)NCCCc1nc2ccccc2[nH]1 | nt | i | nt | nt | nt
C=CCn1c(=O)/c(=C/c2ccc(C)o2)s/c1=C(/C#N)C(=O)c1ccccc1 | i | 11.2µM | i | i | i
CCc1ccc2c(c1)-c1ccccc1S(=O)(=O)N2CC(=O)N1CCC(C(N)=O)CC1 | nt | i | nt | nt | nt
O=C(CCCc1c[nH]c2ccccc12)NCCc1c[nH]c2ccccc12 | i | i | ? | i | ?
Nc1cc2c(cc1Br)[nH]c(=O)c1ccccc12 | i | i | i | 10µM | ?
Cn1cc(-c2cc3cnc(Nc4cccc(NS(C)(=O)=O)c4)cc3n2Cc2ccccc2)cn1 | nt | i | nt | nt | nt
CCc1nnc(N/N=C/c2c(C)[nH]c3ccccc23)n1N | i | 32µM | i | ? | i
CCN(CC)C(=O)[C@H]1C[C@H](CC(=O)NCc2ccc(OC)c(OC)c2)C(=O)N2CCc3c([nH]c4cc(CCC(=O)N(C)C)ccc34)[C@]12C | i | i | i | i | i
Cc1ccc(/C=C2/CNC/C(=C/c3ccc(C)cc3)C2=O)cc1 | i | i | ? | 10µM | ?
CC(C)=CCC/C(C)=C/CNC(=O)CC1C[C@H](C(=O)N2CCOCC2)[C@@]2(C)c3[nH]c4ccccc4c3CCN2C1=O (stereo not given in full) | i | ? | ? | ? | nt
COc1cc(Nc2nc3ccccc3nc2NS(=O)(=O)c2cccc(C)c2)cc(OC)c1 | nt | i | nt | nt | nt
Cc1onc(-c2c(F)cccc2Cl)c1C(=O)OCC(=O)Nc1cccc(S(=O)(=O)N(C)C)c1 | 7.1µM | i | i | ? | ?
CCOc1ccc2nc(N/C(N)=N/C(=S)Nc3ccc(C)c(C)c3)nc(C)c2c1 | i | 45µM | i | i | i
CCc1nncn1C1CCN(S(=O)(=O)c2cccc(OC)c2)CC1 | nt | 79µM | nt | nt | nt
Cc1[nH]n2c(=O)cc(-c3ccc([N+](=O)[O-])cc3)nc2c1-c1ccccc1 | i | ? | 20µM | ? | ?
COc1ccccc1Cn1c(CNS(=O)(=O)c2ccc(CC(C)C)cc2)nc2cccnc21 | i | i | nt | 13µM | nt
C=CCn1c(SCC(=O)c2[nH]c(C)c(C(=O)OCC)c2C)nc2scc(-c3ccc(OC)c(OC)c3)c2c1=O | i | i | 28µM | ? | nt
O=C(NNC(=O)c1ccccc1-c1ccccc1C(=O)O)c1ccccc1 | i | i | i | i | i
SMILES | HepG2 viability | ALOX12 inh | ATXN2 expr inh | TGFb inhibitor | ATXN viability
N#CC1=C(N)Oc2c(oc(CO)cc2=O)C1c1ccccc1[N+](=O)[O-] (stereo not given) | i | 16µM | i | i | nt
O=C1OCC2(CCN(Cc3ccc4c(c3)CCO4)C2)N1Cc1ccccc1 (stereo not given) | nt | 56µM | nt | nt | nt
O=C(Nc1ccc(CN2CCOCC2)cc1)c1ccc(Br)cc1 | i | i | i | i | i
Cc1cc(SCC(=O)NC(=O)NCc2ccco2)nc2c(C)cccc12 | i | 22µM | i | ? | i
CCN1/C(=C\c2ccc3cc(C)ccc3[n+]2CC)Sc2cc(C)c(C)cc21 | i | 25µM | ? | i | ?
COc1ccc(CNC(=S)N/N=C/c2ccc(OC)c(OC)c2)cc1 | i | i | i | i | i
COc1ccc(CC(=O)N2CC(CO)C3(CCNCC3)C2)cc1 (stereo not given) | nt | i | nt | nt | nt
Cc1ccc(SCCC(=O)OCn2nnc3ccccc3c2=O)cc1 | i | i | i | i | i
Cc1cccc(OCC(=O)N2CCC3(CC2)NC(=O)N(c2cccc(F)c2)N3)c1 | nt | 2.24µM | nt | nt | nt
O=C(c1ccc(Cl)cc1)N1CCC2CC1c1cc(-c3ccccc3)ccc12 (stereo not given) | i | i | i | 20µM | i

From PubChem BioAssay
